Columns and labels:
Assay in all cases: PBM; 200 nM protein, PBS
Settings in all cases: dsDNA, one strand shown
HOXB9 [1] = biological target: HOXB9 (Homo sapiens, UniProt P17482 171-250, T197M)
HOXC10 [2] = biological target: HOXC10 (Homo sapiens, UniProt Q9NYD6 254-340)
HOXC10 [3] = biological target: HOXC10 (Homo sapiens, UniProt Q9NYD6 254-340, K271E)
HOXB9 [4] = biological target: HOXB9 (Homo sapiens, UniProt P17482 171-250)
HOXD13 [5] = biological target: HOXD13 (Homo sapiens, UniProt P35453 263-343, T313R)
Chain of HOXD13 (Homo sapiens, UniProt P35453 263-343, T313R) (P35453 263-343 T313R): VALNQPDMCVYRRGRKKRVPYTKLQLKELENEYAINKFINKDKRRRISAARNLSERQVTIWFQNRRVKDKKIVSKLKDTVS

HOXC9 [6] = biological target: HOXC9 (Homo sapiens, UniProt P31274 178-260, R193K)
Chain of HOXC9 (Homo sapiens, UniProt P31274 178-260, R193K) (P31274 178-260 R193K): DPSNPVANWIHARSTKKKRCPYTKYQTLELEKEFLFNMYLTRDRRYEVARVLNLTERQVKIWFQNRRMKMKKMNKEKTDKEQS

HOXD13 [7] = biological target: HOXD13 (Homo sapiens, UniProt P35453 263-343)
Chain of HOXD13 (Homo sapiens, UniProt P35453 263-343) (P35453 263-343): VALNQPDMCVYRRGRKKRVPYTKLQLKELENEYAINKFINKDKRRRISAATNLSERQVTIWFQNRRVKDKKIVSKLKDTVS

HOXD13 [8] = biological target: HOXD13 (Homo sapiens, UniProt P35453 263-343, T313A)
Chain of HOXD13 (Homo sapiens, UniProt P35453 263-343, T313A) (P35453 263-343 T313A): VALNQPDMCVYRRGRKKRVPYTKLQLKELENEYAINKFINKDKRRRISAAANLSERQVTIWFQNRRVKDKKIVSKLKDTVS

HOXB9 [9] = biological target: HOXB9 (Homo sapiens, UniProt P17482 171-250, R186Q)
Chain of HOXB9 (Homo sapiens, UniProt P17482 171-250, R186Q) (P17482 171-250 R186Q): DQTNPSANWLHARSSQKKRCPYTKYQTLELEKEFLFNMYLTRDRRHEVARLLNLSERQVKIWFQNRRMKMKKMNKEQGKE

HOXC9 [10] = biological target: HOXC9 (Homo sapiens, UniProt P31274 178-260, R222W)
Chain of HOXC9 (Homo sapiens, UniProt P31274 178-260, R222W) (P31274 178-260 R222W): as the sequence (P31274 178-260 R193K) above, with K16R, R45W counted along it

HOXC9 [11] = biological target: HOXC9 (Homo sapiens, UniProt P31274 178-260, K195R)
Chain of HOXC9 (Homo sapiens, UniProt P31274 178-260, K195R) (P31274 178-260 K195R): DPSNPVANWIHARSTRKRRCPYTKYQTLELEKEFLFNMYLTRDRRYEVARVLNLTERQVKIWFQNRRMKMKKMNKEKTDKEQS

HOXC9 [12] = biological target: HOXC9 (Homo sapiens, UniProt P31274 178-260)
Chain of HOXC9 (Homo sapiens, UniProt P31274 178-260) (P31274 178-260): as the sequence (P31274 178-260 R193K) above, with K16R counted along it

NKX3-2 [13] = biological target: NKX3-2 (Homo sapiens, UniProt P78367 192-278, P234S)
Chain of NKX3-2 (Homo sapiens, UniProt P78367 192-278, P234S) (P78367 192-278 P234S): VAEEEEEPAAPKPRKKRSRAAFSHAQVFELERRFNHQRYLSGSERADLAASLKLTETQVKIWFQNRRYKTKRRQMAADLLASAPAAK

NKX3-2 [14] = biological target: NKX3-2 (Homo sapiens, UniProt P78367 192-278)
Chain of NKX3-2 (Homo sapiens, UniProt P78367 192-278) (P78367 192-278): as the sequence (P78367 192-278 P234S) above, with S43P counted along it

PRRX1 [15] = biological target: PRRX1 (Homo sapiens, UniProt P54821 80-166, F113S)
Chain of PRRX1 (Homo sapiens, UniProt P54821 80-166, F113S) (P54821 80-166 F113S): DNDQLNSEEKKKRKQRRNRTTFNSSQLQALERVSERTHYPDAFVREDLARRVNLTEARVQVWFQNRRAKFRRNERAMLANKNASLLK

PRRX1 [16] = biological target: PRRX1 (Homo sapiens, UniProt P54821 80-166)
Chain of PRRX1 (Homo sapiens, UniProt P54821 80-166) (P54821 80-166): as the sequence (P54821 80-166 F113S) above, with S34F counted along it

Chain of HOXC10 (Homo sapiens, UniProt Q9NYD6 254-340) (Q9NYD6 254-340): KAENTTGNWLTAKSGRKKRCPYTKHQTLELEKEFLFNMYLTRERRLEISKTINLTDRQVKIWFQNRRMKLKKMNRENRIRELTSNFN
Chain of HOXC10 (Homo sapiens, UniProt Q9NYD6 254-340, K271E) (Q9NYD6 254-340 K271E): as the sequence (Q9NYD6 254-340) above, with K18E counted along it
Chain of HOXB9 (Homo sapiens, UniProt P17482 171-250) (P17482 171-250): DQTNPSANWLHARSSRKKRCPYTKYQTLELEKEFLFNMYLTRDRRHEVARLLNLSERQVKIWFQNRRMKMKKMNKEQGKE
Chain of HOXB9 (Homo sapiens, UniProt P17482 171-250, T197M) (P17482 171-250 T197M): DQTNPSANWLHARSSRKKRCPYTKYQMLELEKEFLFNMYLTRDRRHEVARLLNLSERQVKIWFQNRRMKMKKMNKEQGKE

Sequence: GGTCGTTA
- binding signal (HOXB9 [1]): 9.98 upbm affinity estimate (log intensity, higher = more binding, comparable within an allelic series)
- binding signal (HOXC10 [2]): 12.2 upbm affinity estimate (log intensity, higher = more binding, comparable within an allelic series)
- binding signal (HOXC10 [3]): 12.2 upbm affinity estimate (log intensity, higher = more binding, comparable within an allelic series)

Sequence: ATAAAATA
- binding signal (HOXB9 [1]): 9.86 upbm affinity estimate (log intensity, higher = more binding, comparable within an allelic series)
- binding signal (HOXC10 [2]): 12.3 upbm affinity estimate (log intensity, higher = more binding, comparable within an allelic series)
- binding signal (HOXB9 [4]): 11.8 upbm affinity estimate (log intensity, higher = more binding, comparable within an allelic series)
- binding signal (HOXD13 [5]): 10.8 upbm affinity estimate (log intensity, higher = more binding, comparable within an allelic series)
- binding signal (HOXC9 [6]): 12.5 upbm affinity estimate (log intensity, higher = more binding, comparable within an allelic series)
- binding signal (HOXD13 [7]): 11.8 upbm affinity estimate (log intensity, higher = more binding, comparable within an allelic series)
- binding signal (HOXC10 [3]): 11.7 upbm affinity estimate (log intensity, higher = more binding, comparable within an allelic series)
- binding signal (HOXD13 [8]): 11.6 upbm affinity estimate (log intensity, higher = more binding, comparable within an allelic series)
- binding signal (HOXB9 [9]): 11.4 upbm affinity estimate (log intensity, higher = more binding, comparable within an allelic series)
- binding signal (HOXC9 [10]): 11.3 upbm affinity estimate (log intensity, higher = more binding, comparable within an allelic series)

Sequence: CCGCTCCG
- binding signal (HOXB9 [1]): 8.44 upbm affinity estimate (log intensity, higher = more binding, comparable within an allelic series)
- binding signal (HOXC9 [11]): 9.63 upbm affinity estimate (log intensity, higher = more binding, comparable within an allelic series)
- binding signal (HOXB9 [4]): 8.59 upbm affinity estimate (log intensity, higher = more binding, comparable within an allelic series)
- binding signal (HOXC9 [12]): 9.73 upbm affinity estimate (log intensity, higher = more binding, comparable within an allelic series)
- binding signal (HOXC9 [6]): 9.74 upbm affinity estimate (log intensity, higher = more binding, comparable within an allelic series)
- binding signal (HOXB9 [9]): 8.66 upbm affinity estimate (log intensity, higher = more binding, comparable within an allelic series)
- binding signal (HOXC9 [10]): 9.7 upbm affinity estimate (log intensity, higher = more binding, comparable within an allelic series)

Sequence: GGCAGACC
- binding signal (HOXB9 [1]): 8.55 upbm affinity estimate (log intensity, higher = more binding, comparable within an allelic series)
- binding signal (HOXC10 [2]): 10.1 upbm affinity estimate (log intensity, higher = more binding, comparable within an allelic series)
- binding signal (HOXB9 [4]): 8.57 upbm affinity estimate (log intensity, higher = more binding, comparable within an allelic series)
- binding signal (HOXC10 [3]): 10.1 upbm affinity estimate (log intensity, higher = more binding, comparable within an allelic series)
- binding signal (HOXB9 [9]): 8.65 upbm affinity estimate (log intensity, higher = more binding, comparable within an allelic series)
- binding signal (NKX3-2 [13]): 10.4 upbm affinity estimate (log intensity, higher = more binding, comparable within an allelic series)
- binding signal (NKX3-2 [14]): 10.3 upbm affinity estimate (log intensity, higher = more binding, comparable within an allelic series)

Sequence: CAGAAGCC
- binding signal (HOXB9 [1]): 8.6 upbm affinity estimate (log intensity, higher = more binding, comparable within an allelic series)
- binding signal (PRRX1 [15]): 9.41 upbm affinity estimate (log intensity, higher = more binding, comparable within an allelic series)
- binding signal (HOXB9 [4]): 8.72 upbm affinity estimate (log intensity, higher = more binding, comparable within an allelic series)
- binding signal (HOXB9 [9]): 8.73 upbm affinity estimate (log intensity, higher = more binding, comparable within an allelic series)
- binding signal (PRRX1 [16]): 9.47 upbm affinity estimate (log intensity, higher = more binding, comparable within an allelic series)

— PMC11006913
